Source: PubChem
TEAD-YAP inh: TEAD-YAP interaction inhibition, primary screen, TEAD-YAP interaction inhibitor project, luminescence, HEK-TIYL cells. inhibition, % at 9.12 µM. 640,000 compounds, 1.4% hits. AID 1259422, 2018. TEAD-Gal4/YAP UAS-luciferase luminescence; in the data active = inhibition above about 32%
MITF inh: MITF inhibitors, primary screen, biochemical, AlphaScreen, human. 650,000 compounds, 0.91% hits. Microphthalmia-associated transcription factor (Homo sapiens), O75030. AlphaScreen MITF homodimerization, bead proximity signal. inhibition, % at 2.6 µM; in the data active = inhibition above about 50%
GPR151 activ: activators of human GPR151, primary screen, cell-based, PathHunter beta-arrestin, luminescence | G-protein coupled receptor 151 (Homo sapiens), Q8TDV0 | PathHunter beta-arrestin GPR151 cells | activation, % at 11.2 µM | 650,000 compounds, 1% hits; in the data active = activation above about 4.9%
Target sequence (Q8TDV0 whole entry, looked up): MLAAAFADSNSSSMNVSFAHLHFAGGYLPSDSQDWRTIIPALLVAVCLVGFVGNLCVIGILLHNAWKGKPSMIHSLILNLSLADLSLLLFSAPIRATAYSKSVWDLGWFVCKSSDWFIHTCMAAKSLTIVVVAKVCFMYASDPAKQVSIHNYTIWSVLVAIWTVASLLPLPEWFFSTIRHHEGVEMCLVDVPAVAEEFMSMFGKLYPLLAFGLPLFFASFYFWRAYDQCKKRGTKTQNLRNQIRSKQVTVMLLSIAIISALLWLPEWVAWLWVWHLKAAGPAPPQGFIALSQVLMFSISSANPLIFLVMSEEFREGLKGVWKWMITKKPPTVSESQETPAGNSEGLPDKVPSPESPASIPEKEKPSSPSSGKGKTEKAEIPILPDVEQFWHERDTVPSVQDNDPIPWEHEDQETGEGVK
FBW7 act: FBW7 E3 ligase activators, primary screen, biochemical, AlphaScreen, human; F-box/WD repeat-containing protein 7 (Homo sapiens), Q969H0; AlphaScreen FBW7–phospho-cyclin E peptide binding, activator screen; normalized activity (activation), % at 26.1 µM; 650,000 compounds, 0.13% hits; in the data active = normalized activity above about 1.9%;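 note: purified mutant Fbw7 with reduced substrate affinity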
Hits are given with their value; n = inactive. This is a sample that favours compounds with a hit; in the whole collection about 3.5% have one here.

SMILES	TEAD-YAP inh	MITF inh	GPR151 activ	FBW7 act
FC(F)(F)c1cccc(CNc2ncnc3nc(Nc4ccccc4)[nH]c23)c1	n	n	n	n
Cc1nc2sc(C(c3ccccc3F)N3CCN(C)CC3)c(O)n2n1 (stereo not given)	n	n	n	n
COc1ccc(CCn2c(C)c3c(=O)n(-c4nc5ccccc5s4)[nH]c3cc2=O)cc1	n	n	n	n
FC(F)(F)c1cccc(CNc2nc(N3CCN(c4ccccn4)CC3)nc3c2ncn3-c2ccccc2)c1	n	n	n	n
CN1CCC(N(C)C(=O)C23CC4CC(CC(C4)C2)C3)CC1	n	n	n	n
CCc1ccc(C2C(C#N)=C(N)OC3=C2C(=O)CCC3)cc1 (stereo not given)	n	n	n	n
CCCNc1ccnc(Nc2ccccc2)n1	n	n	n	n
O=C(Nc1onc2c1CCCC2)c1ccc2c(c1)OCO2	64.7	n	n	n
Oc1c(CN2CCCCC2)ccc2cccnc12	45.8	104.9	n	n
COc1ccc(CN2CCCN(C)CC2)c(OC)c1	n	n	n	n
CN=c1scc(-c2ccccc2F)n1/N=C/c1ccc(O)c(O)c1O	89	n	n	n
CCN1/C(=C/c2ccc3ccccc3[n+]2CC)Sc2c1ccc1ccccc21	87.0	n	n	n
CCN1CCN(Cc2ccc(NC(=O)Nc3ccc(OC)cc3)cc2)CC1	n	n	n	n
Cc1ncn(-c2ccc(Nc3nccc(-c4cncc(N5CCC(O)CC5)c4)n3)cc2)n1	74	n	n	n
CSC(=NCCN=C(NC#N)SC)NC#N	n	n	n	n
Cc1cc(OCCOCCN2CCCC2)ccc1C(C)C	n	n	n	n
Cc1ccc(-n2ncc3c(NC4CCCC4)ncnc32)cc1	37	n	n	n
CC(=O)N(/N=C1\Sc2ccccc2C1=O)c1ccccc1Cl	91	n	n	n
O=Cc1ccc(-c2ccc(C(=O)O)c(O)c2)o1	n	86	n	n
O=c1oc2cc(O)ccc2cc1-c1nc(-c2cccs2)cs1	77.3	n	n	n
Cc1ccccc1-n1c(SCC(=O)Nc2nccs2)nnc1-c1ccccn1	37	n	n	n
COc1ccccc1C(=O)Nc1nc(-c2ccc(Cl)s2)cs1	n	n	n	n
COc1cccc(-c2cc3nc(C4CCCNC4)cc(N)n3n2)c1 (stereo not given)	37	n	n	n
CC(=O)NC(c1cccc([N+](=O)[O-])c1)c1ccc2cccnc2c1O (stereo not given)	83	74	n	n
Oc1c(C(c2cccnc2)N2CCCC2)ccc2cccnc12 (stereo not given)	n	65	n	n
SMILES	TEAD-YAP inh	MITF inh	GPR151 activ	FBW7 act
Cc1ccc(OCC(=O)Nc2cccc(C(=O)O)c2)c(Br)c1	98	n	n	n
COc1ccc(CCN2C(=O)CC(C(=O)Nc3ccc(F)cc3)SC2=Nc2ccc(Cl)cc2)cc1OC (stereo not given)	n	n	n	n
COc1ccc(C2=NNC(c3ccncc3)=Nc3ccc(Br)cc32)cc1	n	n	n	n
O=C1c2cccnc2C(=O)N1Cc1ccc(F)cc1S(=O)(=O)NC1CCCCCCC1	n	n	n	n
CCc1ccccc1-n1c(C)c(C)n2c3c(=O)n(CC(N)=O)c(=O)n(C)c3nc12	n	n	n	n
CC(=O)Nc1ccccc1NC(=O)CN(C)S(=O)(=O)c1ccc(C)cc1	n	n	n	n
O=C(N/N=C/c1c[nH]c2ccccc12)/C(=C/c1ccccc1O)NC(=O)c1ccccc1	86	n	n	n
Cc1ccccc1CSc1cn(CCNC(=O)c2ccc(F)cc2)c2ccccc12	n	n	n	n
COc1cc2nc3c4ccccc4n(C(C)C)c3nc2cc1OC	n	n	n	3.7
O=[N+]([O-])c1cccc(S(=O)(=O)N2CCCC(c3nc(-c4cccs4)no3)C2)c1 (stereo not given)	n	n	n	3.0
O=C(CSc1nc2ccccc2[nH]1)Nc1ccccn1	n	n	n	n
O=C(N/N=C\c1cccc([N+](=O)[O-])c1O)c1cnccn1	n	77	n	n
CC(=O)Oc1ccc2c(c1)O/C(=C\c1sccc1C)C2=O	88	n	n	n
CC(C)(C)c1ccc(C(=O)Nc2ccc(C(=O)Nc3cccc4ccccc34)cc2)cc1	n	n	n	n
O=C(c1ccccc1)N1C(=O)c2ccccc2C1=O	n	n	n	2.5
COc1cc(C(=O)N/N=C/c2ccc([N+](=O)[O-])o2)cc(OC)c1OC	34	n	n	n
Cc1ccc(C)n1-c1ccc(C(=O)O)c(Cl)c1	n	81	n	n
COc1cc(C2C=C(c3cccc(NC(C)=O)c3)Nc3ncnn32)cc(OC)c1OC (stereo not given)	52	n	n	n
CC(=O)Nc1ccc(CSc2ccccc2)cc1C	n	n	n	n
COc1ccc(NCN2C(=O)c3ccc([N+](=O)[O-])cc3C2=O)cc1	n	n	n	n
CN(C)c1ccc(/C=C/CN2CCN(Cc3ccc4c(c3)OCO4)CC2)cc1	n	68.0	n	n
O=C(OC(c1ccccc1)c1nccc2ccccc12)c1ccccc1 (stereo not given)	72	n	n	n
COc1cccc(/C=N/NC(=O)c2ccc(Cn3nc(C)cc3C)cc2)c1O	53	n	n	n
c1ccc(Nc2nc(Nc3cccnc3)nc3nc[nH]c23)cc1	58	n	n	n
O=C(N/N=C/c1cc([N+](=O)[O-])cc([N+](=O)[O-])c1O)c1ccncc1	n	n	n	n
SMILES	TEAD-YAP inh	MITF inh	GPR151 activ	FBW7 act
CC1CCCC(NCc2c(C(=O)O)n(Cc3ccccc3Cl)c3ccccc23)C1C (stereo not given)	n	n	n	n
COc1ccc(C(=O)/C=C/Nc2ccccc2NS(=O)(=O)Cc2ccccc2)cc1	n	n	n	n
Cc1nc2c(ccc3nc(NC(=O)C4=COCCO4)sc32)s1	78.6	n	n	n
Cn1c(C(=O)O)c(CC(=O)NCC2COc3ccccc3O2)c2ccccc21 (stereo not given)	n	n	n	n
Cc1cc(-c2nc3ccccc3s2)ccc1N	81	n	n	n
CCc1cc(=O)oc2cc(OCC(=O)C(C)(C)C)ccc12	n	n	n	n
Cc1c(C#N)c(O)n(CCO)c(=O)c1N=Nc1ccccc1C(=O)O	n	n	n	n
COc1ccc(CCNc2nc(Nc3ccc(C(F)(F)F)cc3)nc3c2ncn3-c2ccsc2)cc1	n	n	n	n
O=C1Nc2ccccc2/C1=C\c1nc2ccccc2c(=O)n1-c1cccc([N+](=O)[O-])c1	41	n	n	n
Oc1ccc(CCNc2nc(Nc3ccccc3)nc3c2ncn3-c2ccccc2)cc1	n	n	n	n
